From paper PMC5540273 (PLoS ONE, 2017)

system: T1, YANK2; conditions: concentration: 1 μM,replicates: in singlicate; n = 1
T1 construct: gene STK32B
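Further: KINOMEscan kinase panel screen.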

Point of comparison: Cc1ccc(Nc2ccnc(Nc3ccc4c(c3)CS(=O)(=O)C4)n2)cc1O.Cl [GW579362], “%Inh” value 0%. Against it:
- CN1CCN(CCNc2nc3cc(Oc4ccc(NC(=O)Nc5cc(C(F)(F)F)ccc5F)cc4)ccc3[nH]2)CC1.Cl.Cl [GW768504] — the same, 0%
- CN(c1ccccc1CNc1nc(Nc2ccc3c(c2)CC(=O)N3)ncc1C(F)(F)F)S(C)(=O)=O — the same, 0%
- C[C@@H](Oc1cc(-n2cnc3ccc(-c4ccncc4)cc32)sc1C(N)=O)c1ccccc1Cl [GSK483724] — higher, 1%
- CC(=O)c1c(-c2ccncc2)[nH]c(-c2ccncc2)c1C [GW493036] — the same, 0%
- N#Cc1cccc(C(=O)NC2CCN(c3ccnc(Nc4ccc(F)cc4)n3)C2)c1 (centres unmarked) [GSK1379708] — the same, 0%
- CS(=O)(=O)c1cccc(CNc2nc(Nc3ccc4c(c3)[C@@H]3C[C@@H]4CNC3=O)ncc2C(F)(F)F)c1 — the same, 0%
- CCN1CCN(CCCC(=O)Nc2n[nH]c3nc(-c4ccc(O)cc4)c(Br)cc23)CC1 [SB-731579] — the same, 0%
- C[C@@H](Oc1cc(-n2cnc3cc(-c4cnn(C)c4)ccc32)sc1C(N)=O)c1ccccc1Cl [GSK580432] — the same, 0%
- O=C1NCCc2[nH]c(-c3ccncc3)cc21 — the same, 0%
- c1ccc(Oc2ccc(Nc3ccnc4ccc(-c5ccccn5)cc34)cc2)cc1 [GW407034] — the same, 0%
- NC(=O)Nc1sc(-c2ccc(F)cc2)cc1C(N)=O [GW789449] — the same, 0%
- COc1cccc(CNC(=O)NC2CCN(c3ccnc(Nc4cc(OC)c(OC)c(OC)c4)n3)C2)c1 (centres unmarked) [GSK1379765] — the same, 0%
- COC(=O)c1cccc(NC(=O)NC2CCN(c3ccnc(Nc4cc(OC)c(OC)c(OC)c4)n3)C2)c1 (centres unmarked) [GSK1379767] — the same, 0%
- CC(=O)Nc1nc2cnc(Nc3cc(NC(=O)c4cccc(CC(C)(C)C#N)c4)ccc3C)nc2s1 — higher, 12%
- C[C@@H]1CNc2c(sc3ccc4nc(-c5ccncc5)ccc4c23)C(=O)N1 — the same, 0%
- Cl.Nc1n[nH]c2cc(-c3ccccn3)ccc12 [GSK2189892] — the same, 0%
- COc1cc2c(Nc3ccc(NC(=O)c4ccccc4)cc3)ncnc2cc1OCCCN1CCOCC1 [GSK301329] — the same, 0%
- Cc1ccc2c(-c3ccnc(Nc4ccc(C(F)(F)F)cc4)n3)cnn2n1 [GW819776] — the same, 0%
- CC(C)S(=O)(=O)N1CCN(Cc2ccc3c(c2)nc(NC(=O)c2ccsc2)n3C[C@H](O)c2ccccc2)CC1 [GW635815] — the same, 0%
- NC(=O)c1ccc(-c2cc3ncnc(SCC(=O)O)c3s2)cc1 — the same, 0%
- CCn1c(-c2nonc2N)nc2cncc(Br)c21 [SB-738004] — higher, 7%
- O=C(NCC1CC1)c1ccc(-c2cc(C(=O)NC3CC3)ccc2F)cc1 [GW810445] — the same, 0%
- COc1cc2ncn(-c3cc(OCC4CCCCC4)c(C(N)=O)s3)c2cc1OC [GSK204559] — higher, 8%
- COc1cccc(OC)c1C(=O)Nc1cccc(-c2nn3ccccc3c2-c2ccnc(Nc3cccc(F)c3)n2)c1 [GSK361065] — higher, 11%
- COC(=O)Nc1nc2cc(Oc3ccc(NC(=O)Nc4cc(C(F)(F)F)ccc4Cl)cc3)ccc2[nH]1.Cl [GW697465] — the same, 0%
- Cl.Cl.NC[C@H](CC1CCCCC1)NC(=O)c1ccc(-c2ccnc3[nH]ccc23)s1 [GSK1581428] — higher, 43%
- CN1CCN(CCCNc2nccc(-c3c(-c4ccc(F)cc4)nn4cc(C(N)=O)ccc34)n2)CC1 [GW622475] — higher, 17%
- O=C(NOCC1CC1)c1cc(Br)c(F)c(F)c1Nc1ccc(I)cc1Cl — the same, 0%
- CC(=O)Nc1ccc(-c2cc3ncnc(SCC(=O)O)c3s2)cc1 — the same, 0%
- OCCn1cc(-c2cnc3nnn(Cc4ccc5ncccc5c4)c3n2)cn1 — the same, 0%
- CCCC(=O)Nc1n[nH]c2ncccc12 [SB-601436] — the same, 0%
- CN(c1ccc2c(c1)nc(NCc1ccc(F)cc1)n2C)c1ccnc(Nc2ccc(CS(C)(=O)=O)cc2)n1.Cl [GW813244] — the same, 0%
- Cl.c1ccc(Oc2ccc(Nc3ccnc4cc(-c5ccc(CN6CCNCC6)o5)ccc34)cc2)nc1 [GW567142] — the same, 0%
- Cc1ccc(C(=O)Nc2ccc(Oc3ccc4nc(NC(=O)C5CC5)cn4c3)c(F)c2)c(=O)n1-c1ccccc1 — the same, 0%
- CN(c1cccc(CNc2nc(Nc3ccc4c(c3)CC(=O)N4)ncc2C(F)(F)F)c1)S(C)(=O)=O — the same, 0%
- CCn1c(-c2nonc2N)nc2cncc(CNC3CCNCC3)c21.Cl [SB-747651] — the same, 0%

system: T2, YANK3; conditions: concentration: 1 μM,replicates: in singlicate; n = 1
T2 construct: gene STK32C

Point of comparison: CN(c1ccccc1CNc1nc(Nc2ccc3c(c2)CC(=O)N3)ncc1C(F)(F)F)S(C)(=O)=O, “%Inh” value 0%. Against it:
- CN1CCN(CCNc2nc3cc(Oc4ccc(NC(=O)Nc5cc(C(F)(F)F)ccc5F)cc4)ccc3[nH]2)CC1.Cl.Cl [GW768504] — higher, 4%
- C[C@@H](Oc1cc(-n2cnc3ccc(-c4ccncc4)cc32)sc1C(N)=O)c1ccccc1Cl [GSK483724] — higher, 28%
- CC(=O)c1c(-c2ccncc2)[nH]c(-c2ccncc2)c1C [GW493036] — higher, 9%
- N#Cc1cccc(C(=O)NC2CCN(c3ccnc(Nc4ccc(F)cc4)n3)C2)c1 (centres unmarked) [GSK1379708] — higher, 10%
- CS(=O)(=O)c1cccc(CNc2nc(Nc3ccc4c(c3)[C@@H]3C[C@@H]4CNC3=O)ncc2C(F)(F)F)c1 — the same, 0%
- CCN1CCN(CCCC(=O)Nc2n[nH]c3nc(-c4ccc(O)cc4)c(Br)cc23)CC1 [SB-731579] — the same, 0%
- Cc1ccc(Nc2ccnc(Nc3ccc4c(c3)CS(=O)(=O)C4)n2)cc1O.Cl [GW579362] — the same, 0%
- C[C@@H](Oc1cc(-n2cnc3cc(-c4cnn(C)c4)ccc32)sc1C(N)=O)c1ccccc1Cl [GSK580432] — higher, 13%
- O=C1NCCc2[nH]c(-c3ccncc3)cc21 — higher, 6%
- c1ccc(Oc2ccc(Nc3ccnc4ccc(-c5ccccn5)cc34)cc2)cc1 [GW407034] — higher, 30%
- NC(=O)Nc1sc(-c2ccc(F)cc2)cc1C(N)=O [GW789449] — the same, 0%
- COc1cccc(CNC(=O)NC2CCN(c3ccnc(Nc4cc(OC)c(OC)c(OC)c4)n3)C2)c1 (centres unmarked) [GSK1379765] — higher, 7%
- COC(=O)c1cccc(NC(=O)NC2CCN(c3ccnc(Nc4cc(OC)c(OC)c(OC)c4)n3)C2)c1 (centres unmarked) [GSK1379767] — the same, 0%
- CC(=O)Nc1nc2cnc(Nc3cc(NC(=O)c4cccc(CC(C)(C)C#N)c4)ccc3C)nc2s1 — higher, 9%
- C[C@@H]1CNc2c(sc3ccc4nc(-c5ccncc5)ccc4c23)C(=O)N1 — higher, 17%
- Cl.Nc1n[nH]c2cc(-c3ccccn3)ccc12 [GSK2189892] — the same, 0%
- COc1cc2c(Nc3ccc(NC(=O)c4ccccc4)cc3)ncnc2cc1OCCCN1CCOCC1 [GSK301329] — higher, 10%
- Cc1ccc2c(-c3ccnc(Nc4ccc(C(F)(F)F)cc4)n3)cnn2n1 [GW819776] — the same, 0%
- CC(C)S(=O)(=O)N1CCN(Cc2ccc3c(c2)nc(NC(=O)c2ccsc2)n3C[C@H](O)c2ccccc2)CC1 [GW635815] — higher, 5%
- NC(=O)c1ccc(-c2cc3ncnc(SCC(=O)O)c3s2)cc1 — the same, 0%
- CCn1c(-c2nonc2N)nc2cncc(Br)c21 [SB-738004] — higher, 8%
- O=C(NCC1CC1)c1ccc(-c2cc(C(=O)NC3CC3)ccc2F)cc1 [GW810445] — the same, 0%
- COc1cc2ncn(-c3cc(OCC4CCCCC4)c(C(N)=O)s3)c2cc1OC [GSK204559] — higher, 6%
- COc1cccc(OC)c1C(=O)Nc1cccc(-c2nn3ccccc3c2-c2ccnc(Nc3cccc(F)c3)n2)c1 [GSK361065] — the same, 0%
- COC(=O)Nc1nc2cc(Oc3ccc(NC(=O)Nc4cc(C(F)(F)F)ccc4Cl)cc3)ccc2[nH]1.Cl [GW697465] — higher, 13%
- Cl.Cl.NC[C@H](CC1CCCCC1)NC(=O)c1ccc(-c2ccnc3[nH]ccc23)s1 [GSK1581428] — higher, 35%
- CN1CCN(CCCNc2nccc(-c3c(-c4ccc(F)cc4)nn4cc(C(N)=O)ccc34)n2)CC1 [GW622475] — higher, 16%
- O=C(NOCC1CC1)c1cc(Br)c(F)c(F)c1Nc1ccc(I)cc1Cl — higher, 2%
- CC(=O)Nc1ccc(-c2cc3ncnc(SCC(=O)O)c3s2)cc1 — higher, 26%
- OCCn1cc(-c2cnc3nnn(Cc4ccc5ncccc5c4)c3n2)cn1 — the same, 0%
- CCCC(=O)Nc1n[nH]c2ncccc12 [SB-601436] — the same, 0%
- CN(c1ccc2c(c1)nc(NCc1ccc(F)cc1)n2C)c1ccnc(Nc2ccc(CS(C)(=O)=O)cc2)n1.Cl [GW813244] — the same, 0%
- Cl.c1ccc(Oc2ccc(Nc3ccnc4cc(-c5ccc(CN6CCNCC6)o5)ccc34)cc2)nc1 [GW567142] — the same, 0%
- Cc1ccc(C(=O)Nc2ccc(Oc3ccc4nc(NC(=O)C5CC5)cn4c3)c(F)c2)c(=O)n1-c1ccccc1 — the same, 0%
- CN(c1cccc(CNc2nc(Nc3ccc4c(c3)CC(=O)N4)ncc2C(F)(F)F)c1)S(C)(=O)=O — the same, 0%
- CCn1c(-c2nonc2N)nc2cncc(CNC3CCNCC3)c21.Cl [SB-747651] — higher, 40%
